Experiments:
Experiment in all cases: yeast three-hybrid, YBZ-1, SC-Leu-His + 0.5 mM 3-AT, 4 days
Settings in all cases: tags: N-Gal4 AD-HA kept; label: inside an RPR1-promoter hybrid RNA with tandem MS2 sites; ssRNA
PUM1 PUF domain R3-YPR = PUM1 PUF domain R3-YPR (Homo sapiens, UniProt Q14671 828-1176, C935Y;R936P;Q939R)
How it was run: (§1)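 The interaction score is the log change in variant frequency from input to selection. Scores were computed in log2 with a pseudocount of 1 for absent variants, using Illumina sequencing of PCR-amplified repeat regions. The input came from four days on SC-Leu and the selection from four days on SC-Leu-His + 0.5 mM 3-AT. The cells were strain YBZ-1 (LexA–MS2 coat fusion, HIS3 reporter) co-expressing Pumilio-1 PUF domain libraries and matching RNA elements from a centromeric plasmid.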

PUM1 PUF domain R3-EWT = PUM1 PUF domain R3-EWT (Homo sapiens, UniProt Q14671 828-1176, C935E;R936W;Q939T)
How it was run: as §1

PUM1 PUF domain R7-QGR = PUM1 PUF domain R7-QGR (Homo sapiens, UniProt Q14671 828-1176, S1079Q;N1080G;E1083R)
How it was run: as §1

PUM1 PUF domain R4-ARV = PUM1 PUF domain R4-ARV (Homo sapiens, UniProt Q14671 828-1176, N971A;H972R;Q975V)
How it was run: as §1

PUM1 PUF domain R3-PHE = PUM1 PUF domain R3-PHE (Homo sapiens, UniProt Q14671 828-1176, C935P;R936H;Q939E)
How it was run: as §1

PUM1 PUF domain R5-GQK = PUM1 PUF domain R5-GQK (Homo sapiens, UniProt Q14671 828-1176, C1007G;R1008Q;Q1011K)
How it was run: as §1

PUM1 PUF domain R5-ELW = PUM1 PUF domain R5-ELW (Homo sapiens, UniProt Q14671 828-1176, C1007E;R1008L;Q1011W)
How it was run: as §1

PUM1 PUF domain R1-RNR = PUM1 PUF domain R1-RNR (Homo sapiens, UniProt Q14671 828-1176, S863R;R864N;Q867R)
How it was run: as §1

PUM1 PUF domain R5-NLS = PUM1 PUF domain R5-NLS (Homo sapiens, UniProt Q14671 828-1176, C1007N;R1008L;Q1011S)
How it was run: as §1

PUM1 PUF domain R5-NPE = PUM1 PUF domain R5-NPE (Homo sapiens, UniProt Q14671 828-1176, C1007N;R1008P;Q1011E)
How it was run: as §1

Chain of PUM1 PUF domain R3-YPR (Q14671 828-1176 C935Y/R936P/Q939R): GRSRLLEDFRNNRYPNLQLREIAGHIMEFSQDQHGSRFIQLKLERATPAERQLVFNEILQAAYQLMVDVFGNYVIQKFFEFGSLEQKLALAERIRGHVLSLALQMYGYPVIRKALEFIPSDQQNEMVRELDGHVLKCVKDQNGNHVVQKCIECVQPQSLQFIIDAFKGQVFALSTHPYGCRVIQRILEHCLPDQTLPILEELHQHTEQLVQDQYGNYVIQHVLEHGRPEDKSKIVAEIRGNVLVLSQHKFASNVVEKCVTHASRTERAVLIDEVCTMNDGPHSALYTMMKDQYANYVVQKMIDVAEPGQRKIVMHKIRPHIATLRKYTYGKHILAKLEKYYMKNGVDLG
Chain of PUM1 PUF domain R4-ARV (Q14671 828-1176 N971A/H972R/Q975V): as the sequence (Q14671 828-1176 C935Y/R936P/Q939R) above, with Y108C, P109R, R112Q, N144A, H145R, Q148V counted along it
Chain of PUM1 PUF domain R1-RNR (Q14671 828-1176 S863R/R864N/Q867R): as the sequence (Q14671 828-1176 C935Y/R936P/Q939R) above, with S36R, R37N, Q40R, Y108C, P109R, R112Q counted along it
Chain of PUM1 PUF domain R3-EWT (Q14671 828-1176 C935E/R936W/Q939T): as the sequence (Q14671 828-1176 C935Y/R936P/Q939R) above, with Y108E, P109W, R112T counted along it
Chain of PUM1 PUF domain R5-GQK (Q14671 828-1176 C1007G/R1008Q/Q1011K): as the sequence (Q14671 828-1176 C935Y/R936P/Q939R) above, with Y108C, P109R, R112Q, C180G, R181Q, Q184K counted along it
Chain of PUM1 PUF domain R5-NPE (Q14671 828-1176 C1007N/R1008P/Q1011E): as the sequence (Q14671 828-1176 C935Y/R936P/Q939R) above, with Y108C, P109R, R112Q, C180N, R181P, Q184E counted along it
Chain of PUM1 PUF domain R3-PHE (Q14671 828-1176 C935P/R936H/Q939E): as the sequence (Q14671 828-1176 C935Y/R936P/Q939R) above, with Y108P, P109H, R112E counted along it
Chain of PUM1 PUF domain R5-NLS (Q14671 828-1176 C1007N/R1008L/Q1011S): as the sequence (Q14671 828-1176 C935Y/R936P/Q939R) above, with Y108C, P109R, R112Q, C180N, R181L, Q184S counted along it
Chain of PUM1 PUF domain R7-QGR (Q14671 828-1176 S1079Q/N1080G/E1083R): as the sequence (Q14671 828-1176 C935Y/R936P/Q939R) above, with Y108C, P109R, R112Q, S252Q, N253G, E256R counted along it
Chain of PUM1 PUF domain R5-ELW (Q14671 828-1176 C1007E/R1008L/Q1011W): as the sequence (Q14671 828-1176 C935Y/R936P/Q939R) above, with Y108C, P109R, R112Q, C180E, R181L, Q184W counted along it

GGCUAGAACUAGUGGAUCCCCCGGCGCCCGGCGGCUCGAGCCCGGGUAAGUGUAAGUAGUCUGCAUGCCGCCGGGCGCCAUGCCUGCAGGUCGACUCUAGAAAACAUG
binding signal (PUM1 PUF domain R3-YPR): 3.45 log2 enrichment (interaction score) | binding signal (PUM1 PUF domain R3-EWT): 4.76 log2 enrichment (interaction score)

GGCUAGAACUAGUGGAUCCCCCGGCGCCCGGCGGCUCGAGCCCGGGUAAGUGUAAUUAGUCUGCAUGCCGCCGGGCGCCAUGCCUGCAGGUCGACUCUAGAAAACAUG
binding signal (PUM1 PUF domain R3-YPR): 0.67 log2 enrichment (interaction score)

GGCUAGAACUAGUGGAUCCCCCGGCGCCCGGCGGCUCGAGCCCGGGUAAGUUUAAAUAGUCUGCAUGCCGCCGGGCGCCAUGCCUGCAGGUCGACUCUAGAAAACAUG
binding signal (PUM1 PUF domain R7-QGR): 2.75 log2 enrichment (interaction score)

GGCUAGAACUAGUGGAUCCCCCGGCGCCCGGCGGCUCGAGCCCGGGUAAGUGUAAAUAGUCUGCAUGCCGCCGGGCGCCAUGCCUGCAGGUCGACUCUAGAAAACAUG
binding signal (PUM1 PUF domain R3-EWT): 4.31 log2 enrichment (interaction score) | binding signal (PUM1 PUF domain R4-ARV): 4.56 log2 enrichment (interaction score) | binding signal (PUM1 PUF domain R3-PHE): 4.47 log2 enrichment (interaction score) | binding signal (PUM1 PUF domain R5-GQK): 2.37 log2 enrichment (interaction score) | binding signal (PUM1 PUF domain R5-ELW): 2.28 log2 enrichment (interaction score)

GGCUAGAACUAGUGGAUCCCCCGGCGCCCGGCGGCUCGAGCCCGGGUAAGUGUAAAUUGUCUGCAUGCCGCCGGGCGCCAUGCCUGCAGGUCGACUCUAGAAAACAUG
binding signal (PUM1 PUF domain R1-RNR): 4.23 log2 enrichment (interaction score)

GGCUAGAACUAGUGGAUCCCCCGGCGCCCGGCGGCUCGAGCCCGGGUAAGUGUAAAUCGUCUGCAUGCCGCCGGGCGCCAUGCCUGCAGGUCGACUCUAGAAAACAUG
binding signal (PUM1 PUF domain R1-RNR): 4.17 log2 enrichment (interaction score)

GGCUAGAACUAGUGGAUCCCCCGGCGCCCGGCGGCUCGAGCCCGGGUAAGUGUUAAUAGUCUGCAUGCCGCCGGGCGCCAUGCCUGCAGGUCGACUCUAGAAAACAUG
binding signal (PUM1 PUF domain R5-NLS): 6.48 log2 enrichment (interaction score)

GGCUAGAACUAGUGGAUCCCCCGGCGCCCGGCGGCUCGAGCCCGGGUAAGUGUGAAUAGUCUGCAUGCCGCCGGGCGCCAUGCCUGCAGGUCGACUCUAGAAAACAUG
binding signal (PUM1 PUF domain R5-NPE): 4.36 log2 enrichment (interaction score)

GGCUAGAACUAGUGGAUCCCCCGGCGCCCGGCGGCUCGAGCCCGGGUAAGUGUACAUAGUCUGCAUGCCGCCGGGCGCCAUGCCUGCAGGUCGACUCUAGAAAACAUG
binding signal (PUM1 PUF domain R4-ARV): 0.8 log2 enrichment (interaction score)

GGCUAGAACUAGUGGAUCCCCCGGCGCCCGGCGGCUCGAGCCCGGGUAAGUGUCAAUAGUCUGCAUGCCGCCGGGCGCCAUGCCUGCAGGUCGACUCUAGAAAACAUG
binding signal (PUM1 PUF domain R5-GQK): 2.24 log2 enrichment (interaction score)

From PMC8384837, “Expanding the binding specificity for RNA recognition by a PUF domain”
